According to PubChem BioAssay (NCI):
Several values for one entry are separate records, joined by “and”; a condition that tells them apart may be missing. Identical values can stand only once. This is part of a sample that, as a whole, favours compounds with a hit. Of some 79,000 tested, about 15% had one in any assay. Cut-off read from the data, not from the text of the source: active = growth inhibition above about 70%; inactive = the rest.

Assays:
[1] = NCI Yeast Anticancer Drug Screen. Data for the rad50 strain (AID 155);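 note: 0% = growth of vehicle-only cultures of the same strain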; conditions: S. cerevisiae rad50 strain growth inhibition; at 50.0 µM; stronger effect = higher value
Summary of the method: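 Yeast carrying a defined DNA repair defect were exposed to test compounds, and growth was compared with vehicle-treated controls to give percent inhibition.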

[2] = NCI Yeast Anticancer Drug Screen. Data for the mec2-1 strain (AID 157); conditions: S. cerevisiae mec2-1 strain, at 50.0 µM, stronger effect = higher value
Summary of the method: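 Readout is yeast growth inhibition, normalised to vehicle-treated controls, in the mec2-1 strain exposed to compound.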

[3] = NCI Yeast Anticancer Drug Screen. Data for the sgs1 mgt1 strain (AID 161);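 note: 0% = growth of cultures given vehicle only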; conditions: S. cerevisiae sgs1 mgt1 strain, at 50.0 µM, stronger effect = higher value
Summary of the method: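 Yeast cells carrying a defined DNA-repair defect were exposed to test compounds. Growth inhibition was measured relative to vehicle-treated controls.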

[4] = NCI Yeast Anticancer Drug Screen. Data for the cln2 rad14 strain (AID 165);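 note: 0% = growth equal to vehicle treated cultures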; conditions: S. cerevisiae cln2 rad14 strain, at 50.0 µM, stronger effect = higher value
Summary of the method: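 Relative to vehicle controls, growth inhibition of compound-treated cln2 rad14 yeast was recorded.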

[5] = NCI Yeast Anticancer Drug Screen. Data for the bub3 strain (AID 167); conditions: S. cerevisiae bub3 mutant strain, at 50.0 µM, stronger effect = higher value
Summary of the method: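 Compounds were applied to a genetically altered yeast strain carrying a cell-cycle control defect. Growth inhibition was scored against vehicle-treated controls.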

[6] = NCI Yeast Anticancer Drug Screen. Data for the mlh1 rad18 strain (AID 175); conditions: S. cerevisiae mlh1 rad18 strain growth inhibition; at 50.0 µM; stronger effect = higher value
Summary of the method: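 Test agents were incubated with a yeast strain of defined genotype (DNA damage repair defect). Inhibition of growth was derived by comparison with vehicle-exposed cultures.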

Measured: growth inhibition

O=c1[nH]c2ccc([As](=O)(O)O)cc2[nH]1
inactive: [1] -8.7% | [2] -1.1% | [3] -0.95% | [4] -5.2% | [5] 13.7% | [6] 8.55%

CC1OC(O[C@@H]2C=C3CC[C@@H]4[C@H](CC[C@]5(C)[C@@H](c6ccc(=O)oc6)CC[C@]45O)[C@@]3(C)CC2)C(O)C(O)C1O (stereo not given in full)
inactive: [1] 2.85% | [2] -37.5% | [3] -25% | [4] 13.1% | [5] -15.9% | [6] 4.7%

COc1cccc(C=C2C(=O)NC(=S)NC2=O)c1O
inactive: [1] -8.95% | [2] -12.6% | [3] -4.35% | [4] 15.7% | [5] -2.25% | [6] 26.6%

CC(c1ccccc1)N1CCN(C(C)c2ccccc2)CC1 (stereo not given)
inactive: [1] 2.75% | [2] -34.5% | [3] -31.7% | [4] 26.4% | [5] -30% | [6] 4.95%

Cc1sc2cccc[n+]2c1C
inactive: [1] 5.85% | [2] -12.9% | [3] -8.95% | [4] -8.95% | [5] -3.4% | [6] -14.4%

CN(C)CCCCCCN(C)C
inactive: [1] -8.85% | [2] 3.9% | [3] -12.5% | [4] -9.8% | [5] 6.9% | [6] -4.75%

CN1C2C=CC1c1c(C3=NC(C)(C)CO3)cccc12 (stereo not given)
inactive: [1] -8.15% | [2] -8.05% | [3] -7.95% | [4] -36% | [5] 6.85% | [6] 2.6%

CCOP(=O)(OCC)C1CC(C(C)C)CC=C1C (stereo not given)
inactive: [1] 5.4% | [2] -8.95% | [3] -2.15% | [4] 1.25% | [5] 3.75% | [6] 15.1%

O=C(O)CCC(=O)O
inactive: [1] -8.1% and 5.7% | [2] -16.6% and -2.05% | [3] -22.3% and -6.35% | [4] -41.9% and 13.8% | [5] -28% and -2.05% | [6] -13.1% and 11.2%

CCCC1C(=O)NC(=O)NC1=O
inactive: [1] 6.3% | [2] -6% | [3] -0.75% | [4] -10.9% | [5] 3.75% | [6] -1.05%

COc1ccc(NC2=NCCO2)c2ccccc12
inactive: [1] -11.9% | [2] -42.3% | [3] -31.1% | [4] -0.3% | [5] -13.4% | [6] -20.9%

COC1=CCC2=C(CC[C@H]3[C@H]2CCP3C)C1 (stereo not given in full)
inactive: [1] 8.65% | [2] -10.8% | [3] -7.85% | [4] -17.9% | [5] 0.9% | [6] 5.25%

CC(=O)C(C(C)=O)C(=O)c1ccc([N+](=O)[O-])cc1.[Cr]
inactive: [1] -23.5% | [2] 9.5% | [3] 6.3% | [4] -55.5% | [5] 28.5% | [6] 23.2%

CCCN(CCC)c1c([N+](=O)[O-])cc(C(=O)N(CC)CC)cc1[N+](=O)[O-]
inactive: [1] 40.6% | [2] 29.8% | [3] 37.4% | [4] 13.8% | [5] 34.1% | [6] 11.3%

CN1C2CCCC1CC(=O)C2
inactive: [1] -10.3% | [2] -3.55% | [3] -19.4% | [4] -22.4% | [5] -3.55% | [6] -10.8%

CC(C)CCC[C@@H](C)[C@H]1CC[C@H]2[C@@H]3CC=C4C[C@@H](OC(=O)F)CC[C@]4(C)[C@H]3CC[C@]12C
inactive: [1] 19.9% | [2] 20.6% | [3] 42.5% | [4] 35.9% | [5] 26.9% | [6] 33.7%

c1cc2c(c(NC3=NCCO3)c1)CCCC2
inactive: [1] 3.4% and 5.65% | [2] 1.05% and -2.1% | [3] -2.5% and 6.05% | [4] -45.5% and 0.05% | [5] -5.35% and 39.4% | [6] -1.1% and -6.15%

CNCCc1c[nH]c2ccc(O)cc12
inactive: [1] -2.15% | [2] -8.6% | [3] -1.35% | [4] -39.5% | [5] 18.9% | [6] -10.7%

COc1ccc(CC2C3=C(CCCC3)CCN2C)cc1 (stereo not given)
inactive: [1] 45.2% | [2] 21.9% | [3] 28.6% | [4] 21.8% | [5] 17.6% | [6] -25.8%

O=S(=O)(c1ccccc1)N1CN2CCN(C2)C1
inactive: [1] 17.6% | [2] 7.2% | [3] 31.6% | [4] 2.65% | [5] 5.5% | [6] 10.4%
